# The source made the active and inactive calls.
# Legend:
# [1] = system: Plasmodium falciparum Sir2 (PF13_0152, Sir2A); experiment: Plasmodium falciparum Sir2A binding compounds – biochemical, small-molecule microarray, 635 nm fluorescence, primary screen (AID 1098); conditions: fluorescence 635 nm, higher = more signal;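 note: score merges spot fluorescence intensity with its signal-to-noise ratio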
# [2] = probe aDKK1 binding to arrayed compounds – biochemical, biotinylated probe, 635/667 nm fluorescence, primary screen (AID 1099); conditions: small-molecule microarray, higher = more signal;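 note: score merges 667nm spot fluorescence with signal to noise across triplicate slides; reference of the scale not given here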
# [3] = probe aCHRDL2 binding to arrayed compounds – biochemical, biotinylated probe, 635/667 nm fluorescence, primary screen (AID 1100); conditions: small-molecule microarray, higher = more signal
# [4] = change in splice reporter luminescence, either direction, cell-based, HEK293, spliceosome inhibition project, primary screen (AID 1101); conditions: HEK293 splicing luciferase reporter, 24 h, higher = more signal, called active from +8 up or from −8 down;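 note: HEK293 cells carrying a splicing-competent luciferase reporter gene; test concentration not given here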
# [5] = target: Fibroblast growth factor 10 (Homo sapiens) (UniProt O15520); experiment: compounds binding fibroblast growth factor 10 – biochemical, small-molecule microarray, 635 nm fluorescence, primary screen (AID 1102); conditions: FGF10 binding, fluorescence 635 nm, higher = more signal
# [6] = system: glycogen synthase kinase-3 (GSK3A per assay name; protocol says GSK3B); experiment: compounds binding glycogen synthase kinase-3 – biochemical, small-molecule microarray, 635 nm fluorescence, GSK3A, primary screen (AID 1103); conditions: fluorescence 635 nm, higher = more signal; note: the record names both GSK3A and GSK3B
# [7] = target: Epidermal growth factor receptor (Homo sapiens) (UniProt P00533); experiment: compounds binding epidermal growth factor receptor – biochemical, small-molecule microarray, 635 nm fluorescence, primary screen (AID 1104); conditions: EGFR binding, higher = more signal;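 note: score merges 667 nm emission intensity with spot signal to noise over triplicate slides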
# [8] = target: Follistatin-related protein 3 (Homo sapiens) (UniProt O95633); experiment: compounds binding follistatin-related protein 3 – biochemical, small-molecule microarray, 635 nm fluorescence, primary screen (AID 1105); conditions: FSTL3 binding, higher = more signal;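 note: score merges emission near 667 nm and signal to noise per printed spot across three slides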
# [9] = target: Dickkopf-related protein 1 (Homo sapiens) (UniProt O94907); experiment: small molecules binding DKK1 protein – biochemical, small-molecule microarray, 635 nm fluorescence scan, primary screen (AID 1106); conditions: higher = more signal;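 note: score merges emission near 667 nm with signal to noise over three replicate slides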
# [10] = system: Inhibin beta A chain (activin A); experiment: small molecules binding activin A – biochemical, small-molecule microarray, 635 nm fluorescence scan, primary screen (AID 1107); conditions: INHBA, higher = more signal;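 note: mouse activin A protein probed at 4.33 µg/mL on printed slides; score merges bound-protein fluorescence near 667 nm with spot signal-to-noise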
# Chain of Dickkopf-related protein 1 (Homo sapiens) (O94907 whole entry, looked up): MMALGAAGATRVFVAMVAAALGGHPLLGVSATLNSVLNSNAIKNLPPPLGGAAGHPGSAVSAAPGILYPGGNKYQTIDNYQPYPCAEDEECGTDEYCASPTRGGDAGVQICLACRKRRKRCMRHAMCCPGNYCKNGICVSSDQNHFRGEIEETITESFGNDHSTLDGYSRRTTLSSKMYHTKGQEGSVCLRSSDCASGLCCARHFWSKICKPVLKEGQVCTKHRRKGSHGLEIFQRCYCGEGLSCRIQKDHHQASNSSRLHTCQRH
# Chain of Fibroblast growth factor 10 (Homo sapiens) (O15520 whole entry, looked up): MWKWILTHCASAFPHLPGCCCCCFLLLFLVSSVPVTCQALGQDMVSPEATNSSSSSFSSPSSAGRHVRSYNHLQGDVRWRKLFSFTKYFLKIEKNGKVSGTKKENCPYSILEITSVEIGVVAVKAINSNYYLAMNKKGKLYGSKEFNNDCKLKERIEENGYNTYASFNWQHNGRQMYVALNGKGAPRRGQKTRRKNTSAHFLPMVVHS
# Chain of Epidermal growth factor receptor (Homo sapiens) (P00533 whole entry, looked up): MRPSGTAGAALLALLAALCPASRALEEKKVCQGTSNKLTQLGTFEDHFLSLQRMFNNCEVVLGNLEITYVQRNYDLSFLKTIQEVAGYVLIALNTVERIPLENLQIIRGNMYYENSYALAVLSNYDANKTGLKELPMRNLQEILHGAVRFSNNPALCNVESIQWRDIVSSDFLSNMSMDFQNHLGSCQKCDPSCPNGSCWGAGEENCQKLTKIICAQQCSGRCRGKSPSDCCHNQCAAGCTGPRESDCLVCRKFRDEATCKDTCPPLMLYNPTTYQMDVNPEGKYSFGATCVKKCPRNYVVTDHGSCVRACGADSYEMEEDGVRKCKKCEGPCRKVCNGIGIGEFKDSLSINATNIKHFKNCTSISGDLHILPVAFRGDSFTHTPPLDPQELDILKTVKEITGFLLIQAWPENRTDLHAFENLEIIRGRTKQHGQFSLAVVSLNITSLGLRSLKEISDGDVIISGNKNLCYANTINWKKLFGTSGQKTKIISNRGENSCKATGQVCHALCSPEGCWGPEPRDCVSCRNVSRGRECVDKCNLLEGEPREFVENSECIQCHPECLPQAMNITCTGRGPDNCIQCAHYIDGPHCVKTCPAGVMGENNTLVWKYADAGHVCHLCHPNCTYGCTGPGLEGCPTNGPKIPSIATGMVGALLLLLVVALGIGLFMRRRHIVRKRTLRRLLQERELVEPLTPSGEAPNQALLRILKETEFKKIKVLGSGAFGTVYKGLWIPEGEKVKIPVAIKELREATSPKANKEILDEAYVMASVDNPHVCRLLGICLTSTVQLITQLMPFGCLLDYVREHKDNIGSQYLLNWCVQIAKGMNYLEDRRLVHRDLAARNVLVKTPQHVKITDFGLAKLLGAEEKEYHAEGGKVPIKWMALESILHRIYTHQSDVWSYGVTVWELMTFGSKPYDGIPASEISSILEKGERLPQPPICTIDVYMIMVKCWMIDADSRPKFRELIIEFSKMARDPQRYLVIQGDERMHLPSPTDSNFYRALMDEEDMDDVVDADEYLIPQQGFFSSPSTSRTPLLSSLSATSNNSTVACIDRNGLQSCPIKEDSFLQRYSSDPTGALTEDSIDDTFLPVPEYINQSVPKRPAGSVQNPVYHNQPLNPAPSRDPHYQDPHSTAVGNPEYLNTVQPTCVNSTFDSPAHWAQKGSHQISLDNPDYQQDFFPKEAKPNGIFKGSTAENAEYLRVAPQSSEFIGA
# Chain of Follistatin-related protein 3 (Homo sapiens) (O95633 whole entry, looked up): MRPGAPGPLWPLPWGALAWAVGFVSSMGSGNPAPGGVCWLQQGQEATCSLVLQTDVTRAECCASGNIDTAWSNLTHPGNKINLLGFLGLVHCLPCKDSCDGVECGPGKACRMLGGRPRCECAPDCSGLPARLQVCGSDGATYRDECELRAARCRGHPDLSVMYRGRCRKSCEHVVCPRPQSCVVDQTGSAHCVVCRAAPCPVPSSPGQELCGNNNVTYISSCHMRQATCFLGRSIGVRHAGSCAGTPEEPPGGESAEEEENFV
Structure (SMILES),composite z-score [1],composite z-score [2],composite z-score [3],z-score [4],composite z-score [5],composite z-score [6],composite z-score [7],composite z-score [8],composite z-score [9],composite z-score [10]
CN(C)C(=O)[C@@]1(CCC(=O)OC(C)(C)C)N=C(c2ccc(OCCCO)cc2)O[C@H]1c1ccccc1,1.75,0.559,0.401,-0.919 (inactive),0.0744,0.556,-0.58,-0.725,-0.887,0.366
C=C(COC)C(=O)CC[C@@H](OC(=O)c1cccnc1)c1ccc(CO)o1,0.691,-0.2,-0.237,1.86 (inactive),0.0396,0.457,0.182,0.916,0.611,1.58
CN1C(=O)C2C=CC(C(O)c3ccccn3)N(Nc3ccccc3)C2C1=O (stereo not given),0.427,0.257,0.276,0.782 (inactive),0.3,0.422,0.389,0.157,-0.0961,1.05
COC(=O)c1c(CC[C@@H](CO)NC(=O)N[C@@H](Cc2ccccc2)Cn2cc(C3(O)CCCCC3)nn2)oc(C(C)=O)c1C(=O)OC,0.893,-0.27,-0.328,-2.62 (inactive),1.31,0.819,0.346,0.873,0.514,0.382
COC(=O)c1ccc(C23CC2(C(NP(=O)(c2ccccc2)c2ccccc2)c2ccccc2)C3)cc1 (stereo not given),0.36,1.83,1.39,-3.03 (inactive),0.831,-0.0094,0.134,0.835,-0.63,0.893
COc1ccc([Si](C)(C)[C@H]2[C@H](CCn3cc(CCO)nn3)O[C@@]3(C(=O)N(Cc4ccc(N5CCOC5=O)cc4)c4ccccc43)[C@@H]2C)cc1,1.51,-0.0848,0.236,-0.188 (inactive),0.209,0.625,-0.0252,0.642,0.141,0.766
COCCOC(=O)N1C(=O)[C@@]2(c3cc(C#CCC(C(=O)OC)C(=O)OC)ccc31)[C@H](C(=O)N1CCCCCCC1)[C@H]1C(=O)O[C@H](c3ccccc3)[C@H](c3ccccc3)N1[C@@H]2c1ccc(OCCO)cc1,1.74,2.72,1.65,0.161 (inactive),1.45,1.35,1.76,1.65,2.25,1.62
CCN(CC)c1ccc(N2CC=CC34O[C@@H]5/C=C\CCCOC(=O)C5[C@H]3C(=O)N(C(CO)C(C)C)[C@@H]4C2=O)cc1 (stereo not given in full),1.23,-0.252,-0.0922,0.167 (inactive),-0.711,-0.748,-1.05,-0.8,-0.681,1.11
CC(C)(C)N1CC=CC23O[C@@H]4/C=C\CCCOC(=O)C4[C@H]2C(=O)N(CCO)[C@@H]3C1=O (stereo not given in full),1.59,-0.0986,-0.0141,-0.639 (inactive),-0.142,-0.764,-0.932,-1.28,-0.377,0.0995
CCOC(=O)C[C@H]1[C@H](OC(=O)c2ccc(-c3ccccc3)cc2)[C@@H](NC(=O)c2ccc(-c3ccccc3)cc2)c2cc(OCCCO)ccc2N1C(=O)Cc1ccc(OC)cc1,-0.253,-0.0067,0.45,0.101 (inactive),0.256,-0.194,-0.0509,-0.0478,0.0032,0.638
C=CCC(OC(C)=O)[C@@H]1[C@@H](N(Cc2ccc(-c3ccccc3)cc2)C(=O)Cc2ccc(OC)cc2)c2cc(OCCCO)ccc2N1C(=O)c1ccc2ccccc2n1 (stereo not given in full),-0.245,-0.106,0.027,-1.33 (inactive),-0.19,-0.494,0.24,-0.0321,0.37,1.48
CO[C@H]1O[C@H](CO)[C@@H](OC(=O)Nc2ccc(Oc3ccccc3)cc2)[C@H](OC(=O)Nc2ccccc2)[C@H]1OC(=O)Nc1ccccc1,1.5,0.636,0.766,0.511 (inactive),1.35,1.33,0.24,1.2,0.113,0.185
C=C(COC)C(=O)CC[C@H](OC(C)=O)c1cccc(OCCO)c1,-0.443,-0.305,-0.0122,-0.637 (inactive),1.06,0.121,-0.92,-0.249,-0.118,0.35
C=C(CCCC)/C(=C/C[C@H](OC(C)=O)c1ccc(CO)o1)c1cnc2ccccc2c1,1.11,-0.179,-0.531,-0.276 (inactive),1.35,1.21,0.497,1.49,0.601,1.69
O=C1C[C@@](C(=O)NC2CC2)(c2ccc([N+](=O)[O-])cc2)[C@@H](c2ccc(CO)cc2)N1CC12CC3CC(CC(C3)C1)C2,1.3,-0.0801,0.782,-1.42 (inactive),0.474,0.612,0.1,0.925,0.253,0.571
COc1ccc(CCNC(=O)[C@@H]2c3ccccc3C(=O)N(Cc3ccc(OC(F)(F)F)cc3)[C@H]2c2ccc(CO)cc2)cc1,1.7,0.0658,0.396,0.0514 (inactive),0.719,0.965,-0.227,0.251,-0.204,0.258
CC(C)C(=C=CC[C@H](O)c1ccccc1OCCO)C[C@H](O)c1ccccn1,1.62,0.0012,-0.203,-0.705 (inactive),0.764,0.559,-0.536,-0.0639,-0.0832,0.407
CCOC(=O)C1=CC[C@@H](c2ccccc2)N(S(=O)(=O)c2ccc(C)cc2)[C@H]1C(=O)OCC,-0.0664,0.955,1.02,-0.287 (inactive),0.605,1.13,0.117,0.533,-0.249,1.04
COCCOC(=O)N1C(=O)[C@@]2(c3cc(C#CC4=CCCCC4)ccc31)[C@H](C(=O)NC[C@H](O)c1ccccc1)[C@H]1C(=O)O[C@H](c3ccccc3)[C@H](c3ccccc3)N1[C@@H]2c1ccc(O)cc1,1.14,0.298,0.124,-1.06 (inactive),1.22,1.3,0.663,1.41,1.06,1.01
O=c1oc(-c2ccccc2)nc2cc(Br)ccc12,0.486,-0.184,-0.493,-0.288 (inactive),0.312,0.838,0.448,0.582,0.508,-0.0295
O=C1O[C@H](c2ccccc2)[C@H](c2ccccc2)N2[C@H]1[C@@H](C(=O)N1CCN(c3ncccn3)CC1)[C@]1(C(=O)Nc3ccccc31)[C@H]2c1ccc(OCCO)cc1,0.348,-0.0864,0.174,-1.15 (inactive),1.29,1.22,0.665,1.32,0.632,0.395
COCCOC(=O)N1C(=O)[C@@]2(c3ccccc31)[C@H](C(=O)NC[C@H](O)c1ccccc1)[C@H]1C(=O)O[C@H](c3ccccc3)[C@H](c3ccccc3)N1[C@@H]2c1ccc(OCCO)cc1,1.38,0.0185,-0.131,-1.81 (inactive),1.08,1.27,1.13,1.51,1.01,0.955

# — PubChem BioAssay
